Results: PubChem BioAssay AID1159580 (chemical genetic matrix, 2015)
In all, about 5,500 compounds went through this assay and about 2,000 (36%) were called active. About 18% were inconclusive and are not listed. Cut-off read from the data, not from the text of the source: active = normalized growth mostly below about 0.91 (no sharp cut-off); inconclusive = no clear call, values can overlap the other calls; inactive = mostly above about 0.92. This is one part of the list.

Assay: chemical genetic growth profiling, strain panel (AID 1159580);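 note: tested at 20 µM; growth read once vehicle control cultures reached saturation at 30 °C; 1 = growth at the plate median or of vehicle wells; lower values mean less growth of the strain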
Settings: growth OD

Measured: normalized growth

C[C@]12CCC(=O)C=C1CCC1C2C(=O)C[C@@]2(C)C1CC[C@]2(O)C(=O)CO (stereo partly drawn)
inactive: S. cerevisiae deletion strains, locus YJL187C, strain SWE1, stronger effect = lower value 1.01 | S. cerevisiae deletion strains, locus YJR043C, strain POL32, stronger effect = lower value 1 | S. cerevisiae deletion strains, locus YJR066W, strain TOR1, stronger effect = lower value 0.967 | S. cerevisiae deletion strains, locus YKL009W, strain mrt4, stronger effect = lower value 1.06 | S. cerevisiae deletion strains, locus YKL068W, stronger effect = lower value 1.01 | S. cerevisiae deletion strains, locus YKL085W, strain MDH1 (second series), stronger effect = lower value 0.994 | S. cerevisiae deletion strains, locus YKL085W, strain MDH1, stronger effect = lower value 0.994 | S. cerevisiae deletion strains, locus YKL160W, strain elf1, stronger effect = lower value 1 | S. cerevisiae deletion strains, locus YKR001C, strain vps1, stronger effect = lower value 0.998 | S. cerevisiae deletion strains, locus YKR026C, strain gcn3, stronger effect = lower value 0.99 | S. cerevisiae deletion strains, locus YKR091W, strain srl3, stronger effect = lower value 0.999 | S. cerevisiae deletion strains, locus YLL001W, strain dnm1, stronger effect = lower value 1.03 | S. cerevisiae deletion strains, locus YLL026W, stronger effect = lower value 1 | S. cerevisiae deletion strains, locus YLL041C, strain sdh2, stronger effect = lower value 1.01 | S. cerevisiae deletion strains, locus YLR027C, strain aat2, stronger effect = lower value 1.01 | S. cerevisiae deletion strains, locus YLR039C, strain RIC1, stronger effect = lower value 1.01 | S. cerevisiae deletion strains, locus YLR058C, strain SHM2, stronger effect = lower value 0.981 | S. cerevisiae deletion strains, locus YLR102C, strain apc9, stronger effect = lower value 0.995 | S. cerevisiae deletion strains, locus YLR113W, strain HOG1, stronger effect = lower value 0.951 | S. cerevisiae deletion strains, locus YLR221C, strain rsa3, stronger effect = lower value 1 | S. cerevisiae deletion strains, locus YLR258W, strain gsy2, stronger effect = lower value 1.01 | S. cerevisiae deletion strains, locus YLR262C, strain YPT6 (second series), stronger effect = lower value 0.995 | S. cerevisiae deletion strains, locus YLR262C, strain YPT6, stronger effect = lower value 1.03 | S. cerevisiae deletion strains, locus YLR268W, strain sec22, stronger effect = lower value 1.05 | S. cerevisiae deletion strains, locus YLR320W, strain mms22, stronger effect = lower value 0.988 | S. cerevisiae deletion strains, locus YLR330W, strain CHS5, stronger effect = lower value 1 | S. cerevisiae deletion strains, locus YLR342W, strain FKS1 (second series), stronger effect = lower value 1.03 | S. cerevisiae deletion strains, locus YLR342W, strain FKS1, stronger effect = lower value 0.992 | S. cerevisiae deletion strains, locus YLR357W, strain rsc2, stronger effect = lower value 0.993 | S. cerevisiae deletion strains, locus YLR370C, strain arc18, stronger effect = lower value 1.01 | S. cerevisiae deletion strains, locus YLR371W, strain rom2, stronger effect = lower value 1.01 | S. cerevisiae deletion strains, locus YLR384C, strain iki3, stronger effect = lower value 1 | S. cerevisiae deletion strains, locus YLR418C, strain cdc73, stronger effect = lower value 1.03 | S. cerevisiae deletion strains, locus YML016C, strain PPZ1, stronger effect = lower value 1 | S. cerevisiae deletion strains, locus YML032C, strain rad52, stronger effect = lower value 0.957 | S. cerevisiae deletion strains, locus YML120C, strain ndi1, stronger effect = lower value 1.02 | S. cerevisiae deletion strains, locus YML124C, strain tub3, stronger effect = lower value 1 | S. cerevisiae deletion strains, locus YMR058W, strain fet3, stronger effect = lower value 0.998 | S. cerevisiae deletion strains, locus YMR078C, strain ctf18, stronger effect = lower value 1 | S. cerevisiae deletion strains, locus YMR125W, strain sto1, stronger effect = lower value 1 | S. cerevisiae deletion strains, locus YMR129W, stronger effect = lower value 0.989 | S. cerevisiae deletion strains, locus YMR205C, strain PFK2, stronger effect = lower value 0.987 | S. cerevisiae deletion strains, locus YMR223W, strain ubp8, stronger effect = lower value 0.977 | S. cerevisiae deletion strains, locus YMR231W, strain pep5, stronger effect = lower value 1.01 | S. cerevisiae deletion strains, locus YMR263W, strain SAP30, stronger effect = lower value 1 | S. cerevisiae deletion strains, locus YMR307W, strain GAS1, stronger effect = lower value 1.03 | S. cerevisiae deletion strains, locus YNL067W, strain RPL9B, stronger effect = lower value 1 | S. cerevisiae deletion strains, locus YNL071W, strain lat1, stronger effect = lower value 1.01 | S. cerevisiae deletion strains, locus YNL183C, strain NPR1, stronger effect = lower value 0.926 | S. cerevisiae deletion strains, locus YNL209W, strain ssb2, stronger effect = lower value 1 | S. cerevisiae deletion strains, locus YNL233W, strain BNI4, stronger effect = lower value 0.994 | S. cerevisiae deletion strains, locus YNL248C, strain rpa49, stronger effect = lower value 1 | S. cerevisiae deletion strains, locus YNL250W, strain rad50, stronger effect = lower value 0.999 | S. cerevisiae deletion strains, locus YNL271C, strain bni1, stronger effect = lower value 1 | S. cerevisiae deletion strains, locus YNL298W, strain CLA4, stronger effect = lower value 1.02 | S. cerevisiae deletion strains, locus YNL307C, strain MCK1, stronger effect = lower value 1.01 | S. cerevisiae deletion strains, locus YNL322C, strain KRE1 (second series), stronger effect = lower value 1 | S. cerevisiae deletion strains, locus YNR049C, strain mso1, stronger effect = lower value 1.01 | S. cerevisiae deletion strains, locus YNR052C, strain pop2, stronger effect = lower value 1 | S. cerevisiae deletion strains, locus YOL012C, strain htz1 0.71 | S. cerevisiae deletion strains, locus YOL147C, strain pex11, stronger effect = lower value 1.01 | S. cerevisiae deletion strains, locus YOR001W, strain rrp6, stronger effect = lower value 1.01 | S. cerevisiae deletion strains, locus YOR061W, strain CKA2, stronger effect = lower value 1.01 | S. cerevisiae deletion strains, locus YOR069W, strain VPS5, stronger effect = lower value 1.01 | S. cerevisiae deletion strains, locus YOR070C, strain gyp1, stronger effect = lower value 1.01 | S. cerevisiae deletion strains, locus YOR080W, strain dia2, stronger effect = lower value 1 | S. cerevisiae deletion strains, locus YOR083W, strain WHI5, stronger effect = lower value 1 | S. cerevisiae deletion strains, locus YOR106W, strain vam3, stronger effect = lower value 1.01 | S. cerevisiae deletion strains, locus YOR136W, strain idh2, stronger effect = lower value 1.01 | S. cerevisiae deletion strains, locus YOR144C, strain elg1, stronger effect = lower value 1 | S. cerevisiae deletion strains, locus YOR184W, strain ser1, stronger effect = lower value 1.03 | S. cerevisiae deletion strains, locus YOR231W, strain MKK1, stronger effect = lower value 0.985 | S. cerevisiae deletion strains, locus YOR265W, strain rbl2, stronger effect = lower value 1.02 | S. cerevisiae deletion strains, locus YOR270C, strain vph1, stronger effect = lower value 1.04 | S. cerevisiae deletion strains, locus YOR290C, strain snf2, stronger effect = lower value 0.964 | S. cerevisiae deletion strains, locus YOR316C, strain cot1, stronger effect = lower value 1 | S. cerevisiae deletion strains, locus YPL051W, strain arl3, stronger effect = lower value 1.02 | S. cerevisiae deletion strains, locus YPL055C, strain LGE1, stronger effect = lower value 0.992 | S. cerevisiae deletion strains, locus YPL078C, strain atp4, stronger effect = lower value 1.01 | S. cerevisiae deletion strains, locus YPL106C, strain sse1, stronger effect = lower value 0.96 | S. cerevisiae deletion strains, locus YPL240C, strain hsp82, stronger effect = lower value 0.981 | S. cerevisiae deletion strains, locus YPL256C, strain CLN2, stronger effect = lower value 0.981 | S. cerevisiae deletion strains, locus YPR119W, strain clb2, stronger effect = lower value 1 | S. cerevisiae deletion strains, locus YPR141C, strain kar3, stronger effect = lower value 0.994 | S. cerevisiae deletion strains, locus YPR163C, strain tif3, stronger effect = lower value 0.996 | S. cerevisiae deletion strains, locus YPR167C, strain met16, stronger effect = lower value 1.01 | S. cerevisiae deletion strains, strain wtn01, stronger effect = lower value 1.05 | S. cerevisiae strains, strain wild type, stronger effect = lower value 0.995
